This is an account of results in PubChem BioAssay (NCI).

The structures appear in SMILES notation. About 79,000 compounds went through this panel and 15% of them were active in at least one assay; those are over-represented in the sample as a whole. Calls of active or inactive are those of the source. Rule as the data show it: active = growth inhibition above about 70%; inactive = the rest.

A short description of this experiment: NCI Yeast Anticancer Drug Screen. Data for the rad50EPP+ strain (AID 151).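 Also: 0% = growth of vehicle-treated control cultures.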 Conditions: S. cerevisiae rad50 mutant strain, stronger effect = higher value. Here is the method:
Growth inhibition of yeast strains with defined genetic alterations is measured as a screen for potential anti-cancer activity. Selected strains with alterations in DNA damage repair or cell cycle control were exposed to compounds and growth inhibition was measured relative to vehicle treated controls. The strain used in this assay is rad50EPP+

For the compound `CC(O)=NC(Cc1ccc2ccccc2c1)C(O)=NC(Cc1ccc(Cl)cc1)C(O)=NC(Cc1c[nH]c2ccccc12)C(O)=NC(CO)C(O)=NC(Cc1ccc(O)cc1)C(O)=NC(CCCN=C(N)N)C(O)=NC(CC(C)C)C(O)=NC(CCCN=C(N)N)C(=O)N1CCCC1C(O)=NC(C)C(=N)O` (stereo not given), the growth inhibition reads like this: (at 1.2 µM) -4% (inactive); (at 3.7 µM) 2% (inactive); (at 11.0 µM) 11% (inactive); (at 33.0 µM) 16% (inactive); (at 100.0 µM) 11% (inactive).
Take `O=C(C[n+]1ccc2ccccc2c1)c1ccc2ccccc2c1`: the growth inhibition by setting is: (at 1.2 µM) -19% (inactive); (at 3.7 µM) -42% (inactive); (at 11.0 µM) -35% (inactive); (at 33.0 µM) -20% (inactive); (at 100.0 µM) 74% (active).
Take `O=C(CSC(=S)N1CCCCC1)Nc1nc2c(s1)CCCC2`: the growth inhibition runs as follows: (at 1.2 µM) 21% (inactive); (at 3.7 µM) 31% (inactive); (at 11.0 µM) 38% (inactive); (at 33.0 µM) 40% (inactive); (at 100.0 µM) 41% (inactive).
As to `c1ccc2c(OCC3CO3)cccc2c1` (stereo not given), the growth inhibition reads like this: (at 1.2 µM) 9% (inactive); (at 3.7 µM) 30% (inactive); (at 11.0 µM) 73% (active); (at 33.0 µM) 93% (active); (at 100.0 µM) 96% (active).
Regarding `Cc1cc(C)nc(NS(=O)(=O)c2ccc(Nc3c4ccccc4nc4c(C(=O)NCCO)cccc34)cc2)n1`, the growth inhibition by setting is: (at 1.2 µM) -3% (inactive); (at 3.7 µM) 0% (inactive); (at 11.0 µM) 1% (inactive); (at 33.0 µM) 3% (inactive); (at 100.0 µM) -14% (inactive).
Regarding `CN(C)CCOC1(Cc2ccc(F)cc2)CCC(C(C)(C)C)CC1` (stereo not given), the growth inhibition runs as follows: (at 1.2 µM) -1% (inactive); (at 3.7 µM) -13% (inactive); (at 11.0 µM) -27% (inactive); (at 33.0 µM) -61% (inactive); (at 100.0 µM) 68% (inactive).
`CN(C)CCCCN1c2ccccc2Sc2ccc(N=[N+]=[N-])cc21`: the growth inhibition (at 1.2 µM) is 24% (inactive); the growth inhibition (at 3.7 µM) was 20% (inactive); the growth inhibition (at 11.0 µM) is 23% (inactive); the growth inhibition (at 33.0 µM) was 23% (inactive); the growth inhibition (at 100.0 µM) was 80% (active).
On to `Oc1ccc(SCc2ccc(NCc3ccccc3)cc2)cc1`, for which the growth inhibition is -10% (inactive) (at 1.2 µM); -22% (inactive) (at 3.7 µM); -17% (inactive) (at 11.0 µM); 0% (inactive) (at 33.0 µM); 6% (inactive) (at 100.0 µM).
